The text below walks through data of PubChem BioAssay AID686978 (National Center for Advancing Translational Sciences (NCATS), 2013).

Hit rate of the full screen: of about 420,000 compounds, about 64,000 (15%) were called active. Inconclusive results (about 27%) are left out. Only a sample is shown. Unmarked numbers belong to inactive results. Calls come from the whole dose curve; as a rule, active = well fitted inhibition curve with a large enough effect; inconclusive = small, poorly fitted or top-dose-only effect; inactive = flat fitted curve, though single readings scatter.
% is set by controls: 0 for no effect and ±100 for the full control effect; potency is the fitted concentration of half-maximal effect.

The nature of the experiment: qHTS for Inhibitors of human tyrosyl-DNA phosphodiesterase 1 (TDP1): qHTS in cells in absence of CPT. Note: nearly all actives have a fitted effect of over 55% in size. The note with it: DT40 Tdp1-/- hTDP1 cells, no CPT, ATP luminescence, 48 h; activity change, negative = growth inhibition: at 46.2 µM (top of the series). Put shortly:
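No-CPT arm: Tdp1-/-;hTDP1 DT40 cells (400/well) plus compounds, incubated ≥48 hr at 37 °C. Readout CellTiter-Glo luminescence.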
(qHTS replaces the single test concentration by a dilution series.)
In the case of `CC1CCN(C(=S)c2cccc(O)c2)CC1`, the “activity change, negative = growth inhibition” value was -4.71%. On to `COc1cc(C(=O)OCC(=O)NC23CC4CC(CC(C4)C2)C3)cc(OC)c1OC`, for which the Potency was 18.4 µM (active). In the case of `CCOc1ccc(-c2n[nH]c3c2C(c2ccccc2OC)N(c2ccc(Br)cc2)C3=O)cc1` (stereo not drawn), the Potency is 14.6 µM (active).

With `CS(=O)(=O)Nc1ccc(C2=NN(S(C)(=O)=O)C(c3cccs3)C2)cc1` (stereo not drawn), the “activity change, negative = growth inhibition” value is 6.29%. Same read-out and setting: the result for `O=C(/C=C/c1ccc(Cl)cc1)Nc1ccc(S(=O)(=O)Nc2ncccn2)cc1` reads 0.921%. Regarding `CCOc1ccc(CCNC(=O)c2cc3c(=O)n(C)c4ccccc4c3n2C)cc1`, the Potency is 14.6 µM (active). Same read-out and setting: for `CN(CC1CCCO1)S(=O)(=O)c1ccc(C(=O)Nc2ccc([N+](=O)[O-])cc2)cc1` (stereo not drawn) the value was 5.8 µM (active). For the compound `Cc1cc([N+](=O)[O-])nn1CCCC(=O)Nc1cccnc1Cl`, the “activity change, negative = growth inhibition” value is 2.23%. For the compound `CC(=O)NC(Cc1c[nH]c2ccccc12)C(=O)NCCc1ccccc1` (stereo not drawn), the “activity change, negative = growth inhibition” value was -12.3%. In the case of `COc1ccc(OC)c(NC(=O)C2(C)CCN2C(=O)Cc2ccccc2)c1` (stereo not drawn), the “activity change, negative = growth inhibition” value was -22.7%. Still for that read-out and setting: for `O=C1NC2(CCCCCC2)C(=O)N1CCS(=O)(=O)Oc1ccccc1` the value was -21.8%; for `Cc1noc(C)c1NC(=O)Nc1cccc2c1O[C@H](CN(C)C(=O)Nc1ccccc1)[C@@H](C)CN([C@H](C)CO)C2=O`, -6.07%. Still for that read-out and setting: for `O=C(CNC(=O)Cc1ccccc1)N=Nc1c(O)[nH]c2ccc(Br)cc12` the value was -29.5%. On to `O=C(COC(=O)c1ccccc1SCC(=O)N1CCCC1)Nc1ccccc1OC(F)F`, for which the “activity change, negative = growth inhibition” value is -28.3%. Same read-out and setting: for `CS(=O)(=O)N(CC(=O)N1CCCC1)Cc1ccccc1` the value was -6.97%; for `COc1cccc(NC(=O)C2c3cc(OC)c(OC)cc3C(=O)N(C)C2c2cccnc2)c1` (stereo not drawn), -16.5%; for `O=C(Nc1nc(-c2cccnc2)cs1)c1ccccc1F`, 3.03%. In the case of `Cc1ccc(NS(=O)(=O)c2c(C)[nH]c(C)c2C(=O)N2CCCCC2)c(C)c1`, the “activity change, negative = growth inhibition” value is -17.5%. As for `COc1ccccc1-n1c(CNC(=O)c2ccccc2)nnc1SCC(=O)Nc1nnc(C)s1`, the “activity change, negative = growth inhibition” value was -9.04%. Same read-out and setting: the result for `COc1ccc(CCNC(=O)CN2C(=O)COc3ccc(S(=O)(=O)N4CCCC4)cc32)cc1OC` reads -1.61%. Regarding `CCN(CC)CCNC(=O)Cn1ncc2c3ccccc3n(Cc3ccccc3C)c2c1=O`, the Potency was 25.9 µM (active). For `O=C(Nc1ccccc1)c1ccccc1OCc1ccccc1`, the “activity change, negative = growth inhibition” value is -23.2%. Same read-out and setting: for `O=C(CN1C2CCC1CC(NC(=O)C1CC1)C2)NCc1ccccc1` (stereo not drawn) the value was 1.04%; for `CCOc1ccc(Br)cc1S(=O)(=O)Nc1cccc(S(=O)(=O)N(CC)CC)c1`, 2.37%; for `CSc1cc(C)n(-c2ccccc2C)c(=S)c1C(C)=O`, -2.36%. `Cc1nc([N+](=O)[O-])cn1CC(=O)Nc1ccc2c(c1)OCO2`: the “activity change, negative = growth inhibition” value is -0.205%. In the case of `CSc1nc(N(C)NC(=O)c2cccc(C)c2)c2ccccc2n1`, the Potency is 0.0146 µM (active). With `COc1ccc(C)cc1S(=O)(=O)Nc1cccc(Cl)c1Cl`, the “activity change, negative = growth inhibition” value is -19.3%. In the case of `Cc1cc(C)c2cc(C#N)c(N3CCNCC3)nc2c1`, the Potency is 18.4 µM (active). Same read-out and setting: for `Cn1c(SCC(=O)N2CCCc3ccccc32)nc2ccccc2c1=O` the value was 9.2 µM (active). For the compound `COc1cc(SC)ccc1C(=O)Nc1nc(C)cs1`, the Potency was 11.6 µM (active). For `COc1ccc(/C=C2\NC(=O)[C@@H]3Cc4ccccc4CN3C2=O)cc1`, the activity change, negative = growth inhibition was -8.4% [at 9.04 µM]. On the same count and under the same terms, the result for `COc1cc(C(=O)N2CCN(C(=O)COc3cccc(C)c3)CC2)cc(OC)c1OC` reads -12.4%; that for `Cc1nnc(N2CCCC(C(=O)NCCN(C)C)C2)c2nn(-c3ccccc3)c(C)c12` (stereo not drawn), -18%. Take `C=C1CCN([C@@H](Cc2ccccc2)C(=O)N2CCOCC2)S(=O)(=O)c2ccccc21`: the “activity change, negative = growth inhibition” value is -13.4%. Still for that read-out and setting: the result for `COc1ccc(OC)c(C(=O)CSc2nnc(-c3cccs3)o2)c1` reads -23.3%. For the compound `COc1ccc(NC(=O)NN2CCN(C)CC2)c(OC)c1`, the “activity change, negative = growth inhibition” value is 22.4%. In the case of `COc1ccc(-c2nc(Cn3c(=O)cc(C)c4c(C)nn(-c5ccccc5)c43)c(C)o2)c(OC)c1`, the Potency is 20.6 µM (active). On to `CCN1/C(=C/c2ccc3ccc(C)cc3[n+]2CC)Sc2ccccc21`, for which the Potency was 2.06 µM (active). Regarding `CC1CCCCN1C(=O)CCS(=O)(=O)Cc1ccccc1` (stereo not drawn), the “activity change, negative = growth inhibition” value is -3.87%. Still for that read-out and setting: for `COc1cc(C(=O)NNC(=O)CN2C(=O)NC3(CCCC3)C2=O)cc(OC)c1OC` the value was 4.78%; for `Cc1c(C(=O)NCCN2C(=O)S/C(=C\c3cccs3)C2=O)cccc1[N+](=O)[O-]`, -0.412%. On the same count and under the same terms, for `Cc1ccc(/C=C/C(=O)OCC(=O)NCc2ccc(Cl)cc2)o1` the value was 8.3%; for `CC(=O)NC1(c2cccc(F)c2)CCN(CC(=O)NC(C)C)CC1`, -3.98%. The same measure, in the same setting: for `O=C(O)C1CCCN1C1=NS(=O)(=O)c2ccccc21` (stereo not drawn) the value was 18.4%; for `O=C(NNC(=O)C(O)c1ccccc1)NC1CCCCC1` (stereo not drawn), 9.61%; for `CCCN(C(=O)CSc1nnnn1C)c1c(N)n(Cc2ccccc2)c(=O)[nH]c1=O`, -8.42%. In the case of `Cc1ccnc(NC(=O)C2CCN(S(=O)(=O)c3c(C)c(C)cc(C)c3C)CC2)c1`, the “activity change, negative = growth inhibition” value was -18.4%.

In the case of `Clc1ccc(-c2cc(COc3ccccc3)no2)cc1Cl`, the “activity change, negative = growth inhibition” value was -3.75%. The same measure, in the same setting: the result for `COc1ccccc1CCC(=O)NNC(=O)c1ccncc1` reads 4.68%. On the same count and under the same terms, the result for `CN(CC(=O)NC1CCCCC1)S(=O)(=O)c1cccc2cccnc12` reads -25.1%. As to `CN(C(=O)COC(=O)Cn1cnc2c1c(=O)n(C)c(=O)n2C)C1(C#N)CCCCC1`, the “activity change, negative = growth inhibition” value is 0.855%. Still for that read-out and setting: the result for `CCCSC1=C(C#N)C(c2ccccc2C)C(C(=O)OC)C(=O)N1` (stereo not drawn) reads -11.8%.
